Source: PubChem BioAssay (NCATS)
Inconclusive results are not listed. Activity calls are given as the source filed them. Unless noted, the call rests on the fitted dose curve; in most records, active means well fitted curve in the direction sought with a large enough effect; inconclusive means small, poorly fitted or top-dose-only effect, or another doubt; inactive means no such curve, though single readings can be large; an effect the other way counts as inactive or inconclusive.

Experiments:
[1] = target: ATP-dependent 6-phosphofructokinase (Trypanosoma brucei brucei) (UniProt O15648); experiment: qHTS Assay to Find Inhibitors of T. brucei phosphofructokinase: hit validation (AID 492961);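 further: luminescence reports ADP formed as PFK phosphorylates fructose-6-phosphate with ATP; on the % scale 0 is the no-effect control and ±100 the full control effect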
In short: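 ADP-Glo luminescence read-out of ADP formed by 1.25 nM PFK from 0.1 mM ATP and 0.5 mM F6P (TEA pH 8.0, 45 min, RT). Compounds titrated; activity normalized to no-enzyme and full-enzyme controls.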

[2] = target: Luciferin 4-monooxygenase (Photinus pyralis) (UniProt P08659); experiment: Biochemical firefly luciferase enzyme assay for NPC (AID 624030);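 further: purified P. pyralis luciferase at 10 nM with luciferin and ATP substrate; 0% = DMSO and -100% = full luciferase inhibition by PTC124 control; nearly all actives have a fitted effect of over 70% in size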
In short: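 Direct inhibition of firefly luciferase enzyme (10 nM final, 50 mM Tris Acetate) assessed by luminescence within 5 minutes. Percent activity scaled between DMSO and PTC124 positive control, with concentration-effect curves classified by fit quality and response.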

[3] = S16 Schwann cell viability assay (CellTiter-Glo assay) (AID 624031);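 further: cellular ATP luminescence as a viability measure; plate controls were DMSO-treated cells for no effect and cell-free wells for full effect; nearly all actives have a fitted effect of over 70% in size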
In short: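 CellTiter-Glo ATP luminescence counter-screen in untransfected S16 rat Schwann cells, 24h compound exposure at 37 degree Celsius after overnight seeding (500-750 cells/well); response scaled between cell-free wells and DMSO (0% activity), curves classed by r2 and magnitude.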

[4] = S16 Schwann cell PMP22 intronic element firefly luciferase assay (AID 624032);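 further: plate controls were DMSO for no effect and PTC124 positive control mean for full effect; nearly all actives have a fitted effect of over 30% in size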
In short: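 Luciferase reporter of PMP22 intronic-element expression in stably transfected S16 rat Schwann cells, read by ONE-Glo luminescence after 24 h compound exposure at 37 C. Activity scaled between DMSO (0%) and positive-control PTC124; concentration-effect curves quality-classified.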

[5] = S16 Schwann cell PMP22 intronic element beta-lactamase assay (AID 624044; calls by dose curve;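 further: 0% = DMSO and -100% = potassium clavulanate positive control; nearly all actives have a fitted effect of over 15% in size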)
In short: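 Rat S16 Schwann cells with beta-Lac driven by a PMP22 intronic element, compound-treated 24 h at 37 °C. LiveBLAzer FRET B/G read: 460 nm normalized to potassium clavulanate vs DMSO; 535 nm FRET as viability; concentration-effect curves classified.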

[6] = qHTS profiling for inhibitors of Plasmodium falciparum proliferation (AID 504749);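 further: 0% = DMSO vehicle and full inhibition = artemisinin control; nearly all actives have a fitted effect of over 60% in size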; settings: P. falciparum in erythrocytes, SYBR Green DNA, 72 h; at 28.7 µM (top of the series); parasite line A
In short: (§1)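 Infected RBCs, 0.3% parasitemia/2.5% Hct final; cpd 72 h, 37 C, 5% CO2; lysis buffer with saponin/triton/SYBR Green I, o/n RT dark; FI 485/535; norm. to artemisinin (0.29 uM) and DMSO.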

3D7 = experiment: as above; settings: P. falciparum in erythrocytes, SYBR Green DNA, 72 h; series mostly up to 28.7 µM
In short: as §1

7G8 = experiment: as above; settings: P. falciparum in erythrocytes, SYBR Green DNA, 72 h; series mostly up to 28.7 µM
In short: as §1

AA1029 = experiment: as above; settings: P. falciparum in erythrocytes, SYBR Green DNA, 72 h; series mostly up to 28.7 µM
In short: as §1

AS120 = experiment: as above; settings: P. falciparum in erythrocytes, SYBR Green DNA, 72 h; series mostly up to 28.7 µM
In short: as §1

ATS189 = experiment: as above; settings: P. falciparum in erythrocytes, SYBR Green DNA, 72 h; series mostly up to 28.7 µM
In short: as §1

ATS95 = experiment: as above; settings: P. falciparum in erythrocytes, SYBR Green DNA, 72 h; series mostly up to 28.7 µM
In short: as §1

C2A = experiment: as above; settings: P. falciparum in erythrocytes, SYBR Green DNA, 72 h; series mostly up to 28.7 µM
In short: as §1

CP185 = experiment: as above; settings: P. falciparum in erythrocytes, SYBR Green DNA, 72 h; series mostly up to 28.7 µM
In short: as §1

CP191 = experiment: as above; settings: P. falciparum in erythrocytes, SYBR Green DNA, 72 h; series mostly up to 28.7 µM
In short: as §1

CP192 = experiment: as above; settings: P. falciparum in erythrocytes, SYBR Green DNA, 72 h; series mostly up to 28.7 µM
In short: as §1

CP194 = experiment: as above; settings: P. falciparum in erythrocytes, SYBR Green DNA, 72 h; series mostly up to 28.7 µM
In short: as §1

CP201 = experiment: as above; settings: P. falciparum in erythrocytes, SYBR Green DNA, 72 h; series mostly up to 28.7 µM
In short: as §1

CP203 = experiment: as above; settings: P. falciparum in erythrocytes, SYBR Green DNA, 72 h; series mostly up to 28.7 µM
In short: as §1

CP211 = experiment: as above; settings: P. falciparum in erythrocytes, SYBR Green DNA, 72 h; series mostly up to 28.7 µM
In short: as §1

CP215 = experiment: as above; settings: P. falciparum in erythrocytes, SYBR Green DNA, 72 h; series mostly up to 28.7 µM
In short: as §1

CP217 = experiment: as above; settings: P. falciparum in erythrocytes, SYBR Green DNA, 72 h; series mostly up to 28.7 µM
In short: as §1

CP237 = experiment: as above; settings: P. falciparum in erythrocytes, SYBR Green DNA, 72 h; series mostly up to 28.7 µM
In short: as §1

CP238 = experiment: as above; settings: P. falciparum in erythrocytes, SYBR Green DNA, 72 h; series mostly up to 28.7 µM
In short: as §1

CP247 = experiment: as above; settings: P. falciparum in erythrocytes, SYBR Green DNA, 72 h; series mostly up to 28.7 µM
In short: as §1

CP250 = experiment: as above; settings: P. falciparum in erythrocytes, SYBR Green DNA, 72 h; series mostly up to 28.7 µM
In short: as §1

CP252 = experiment: as above; settings: P. falciparum in erythrocytes, SYBR Green DNA, 72 h; series mostly up to 28.7 µM
In short: as §1

CP256 = experiment: as above; settings: P. falciparum in erythrocytes, SYBR Green DNA, 72 h; series mostly up to 28.7 µM
In short: as §1

CP260 = experiment: as above; settings: P. falciparum in erythrocytes, SYBR Green DNA, 72 h; series mostly up to 28.7 µM
In short: as §1

CP262 = experiment: as above; settings: P. falciparum in erythrocytes, SYBR Green DNA, 72 h; series mostly up to 28.7 µM
In short: as §1

CP265 = experiment: as above; settings: P. falciparum in erythrocytes, SYBR Green DNA, 72 h; series mostly up to 28.7 µM
In short: as §1

CP266 = experiment: as above; settings: P. falciparum in erythrocytes, SYBR Green DNA, 72 h; series mostly up to 28.7 µM
In short: as §1

CP268 = experiment: as above; settings: P. falciparum in erythrocytes, SYBR Green DNA, 72 h; series mostly up to 28.7 µM
In short: as §1

CP269 = experiment: as above; settings: P. falciparum in erythrocytes, SYBR Green DNA, 72 h; series mostly up to 28.7 µM
In short: as §1

CP286 = experiment: as above; settings: P. falciparum in erythrocytes, SYBR Green DNA, 72 h; series mostly up to 28.7 µM
In short: as §1

CP291 = experiment: as above; settings: P. falciparum in erythrocytes, SYBR Green DNA, 72 h; series mostly up to 28.7 µM
In short: as §1

CP297 = experiment: as above; settings: P. falciparum in erythrocytes, SYBR Green DNA, 72 h; series mostly up to 28.7 µM
In short: as §1

CP305 = experiment: as above; settings: P. falciparum in erythrocytes, SYBR Green DNA, 72 h; series mostly up to 28.7 µM
In short: as §1

CP315 = experiment: as above; settings: P. falciparum in erythrocytes, SYBR Green DNA, 72 h; series mostly up to 28.7 µM
In short: as §1

CP325 = experiment: as above; settings: P. falciparum in erythrocytes, SYBR Green DNA, 72 h; series mostly up to 28.7 µM
In short: as §1

CP329 = experiment: as above; settings: P. falciparum in erythrocytes, SYBR Green DNA, 72 h; series mostly up to 28.7 µM
In short: as §1

CP335 = experiment: as above; settings: P. falciparum in erythrocytes, SYBR Green DNA, 72 h; series mostly up to 28.7 µM
In short: as §1

DFO2036 = experiment: as above; settings: P. falciparum in erythrocytes, SYBR Green DNA, 72 h; series mostly up to 28.7 µM
In short: as §1

DIV14 = experiment: as above; settings: P. falciparum in erythrocytes, SYBR Green DNA, 72 h; series mostly up to 28.7 µM
In short: as §1

DIV17 = experiment: as above; settings: P. falciparum in erythrocytes, SYBR Green DNA, 72 h; series mostly up to 28.7 µM
In short: as §1

DIV30 = experiment: as above; settings: P. falciparum in erythrocytes, SYBR Green DNA, 72 h; series mostly up to 28.7 µM
In short: as §1

Dd2 = experiment: as above; settings: P. falciparum in erythrocytes, SYBR Green DNA, 72 h; series mostly up to 28.7 µM
In short: as §1

ECU = experiment: as above; settings: P. falciparum in erythrocytes, SYBR Green DNA, 72 h; series mostly up to 28.7 µM
In short: as §1

FAB9 = experiment: as above; settings: P. falciparum in erythrocytes, SYBR Green DNA, 72 h; series mostly up to 28.7 µM
In short: as §1

GB4 = experiment: as above; settings: P. falciparum in erythrocytes, SYBR Green DNA, 72 h; series mostly up to 28.7 µM
In short: as §1

HB3 = experiment: as above; settings: P. falciparum in erythrocytes, SYBR Green DNA, 72 h; series mostly up to 28.7 µM
In short: as §1

ICS = experiment: as above; settings: P. falciparum in erythrocytes, SYBR Green DNA, 72 h; series mostly up to 28.7 µM
In short: as §1

JCK = experiment: as above; settings: P. falciparum in erythrocytes, SYBR Green DNA, 72 h; series mostly up to 28.7 µM
In short: as §1

N140 = experiment: as above; settings: P. falciparum in erythrocytes, SYBR Green DNA, 72 h; series mostly up to 28.7 µM
In short: as §1

P93_24 = experiment: as above; settings: P. falciparum in erythrocytes, SYBR Green DNA, 72 h; series mostly up to 28.7 µM
In short: as §1

P94_40 = experiment: as above; settings: P. falciparum in erythrocytes, SYBR Green DNA, 72 h; series mostly up to 28.7 µM
In short: as §1

PAD = experiment: as above; settings: P. falciparum in erythrocytes, SYBR Green DNA, 72 h; series mostly up to 28.7 µM
In short: as §1

PC15 = experiment: as above; settings: P. falciparum in erythrocytes, SYBR Green DNA, 72 h; series mostly up to 28.7 µM
In short: as §1

PC26 = experiment: as above; settings: P. falciparum in erythrocytes, SYBR Green DNA, 72 h; series mostly up to 28.7 µM
In short: as §1

PC49 = experiment: as above; settings: P. falciparum in erythrocytes, SYBR Green DNA, 72 h; series mostly up to 28.7 µM
In short: as §1

SC27B = experiment: as above; settings: P. falciparum in erythrocytes, SYBR Green DNA, 72 h; series mostly up to 28.7 µM
In short: as §1

TAB109 = experiment: as above; settings: P. falciparum in erythrocytes, SYBR Green DNA, 72 h; series mostly up to 28.7 µM
In short: as §1

TAB113 = experiment: as above; settings: P. falciparum in erythrocytes, SYBR Green DNA, 72 h; series mostly up to 28.7 µM
In short: as §1

TAB165 = experiment: as above; settings: P. falciparum in erythrocytes, SYBR Green DNA, 72 h; series mostly up to 28.7 µM
In short: as §1

ATP-dependent 6-phosphofructokinase (Trypanosoma brucei brucei), sequence (O15648 whole entry, looked up): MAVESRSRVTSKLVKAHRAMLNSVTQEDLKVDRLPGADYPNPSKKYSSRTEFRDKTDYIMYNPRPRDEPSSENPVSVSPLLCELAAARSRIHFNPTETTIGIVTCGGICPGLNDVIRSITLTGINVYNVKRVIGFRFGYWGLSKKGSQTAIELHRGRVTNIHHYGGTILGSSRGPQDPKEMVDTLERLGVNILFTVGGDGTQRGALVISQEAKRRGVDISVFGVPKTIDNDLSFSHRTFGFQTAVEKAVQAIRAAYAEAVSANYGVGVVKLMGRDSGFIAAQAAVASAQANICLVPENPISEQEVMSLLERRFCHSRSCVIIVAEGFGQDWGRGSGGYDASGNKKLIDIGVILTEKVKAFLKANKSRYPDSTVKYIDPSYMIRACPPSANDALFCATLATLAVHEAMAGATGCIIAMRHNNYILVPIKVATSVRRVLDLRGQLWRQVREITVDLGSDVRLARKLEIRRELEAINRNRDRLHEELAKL
Luciferin 4-monooxygenase (Photinus pyralis), sequence (P08659 whole entry, looked up): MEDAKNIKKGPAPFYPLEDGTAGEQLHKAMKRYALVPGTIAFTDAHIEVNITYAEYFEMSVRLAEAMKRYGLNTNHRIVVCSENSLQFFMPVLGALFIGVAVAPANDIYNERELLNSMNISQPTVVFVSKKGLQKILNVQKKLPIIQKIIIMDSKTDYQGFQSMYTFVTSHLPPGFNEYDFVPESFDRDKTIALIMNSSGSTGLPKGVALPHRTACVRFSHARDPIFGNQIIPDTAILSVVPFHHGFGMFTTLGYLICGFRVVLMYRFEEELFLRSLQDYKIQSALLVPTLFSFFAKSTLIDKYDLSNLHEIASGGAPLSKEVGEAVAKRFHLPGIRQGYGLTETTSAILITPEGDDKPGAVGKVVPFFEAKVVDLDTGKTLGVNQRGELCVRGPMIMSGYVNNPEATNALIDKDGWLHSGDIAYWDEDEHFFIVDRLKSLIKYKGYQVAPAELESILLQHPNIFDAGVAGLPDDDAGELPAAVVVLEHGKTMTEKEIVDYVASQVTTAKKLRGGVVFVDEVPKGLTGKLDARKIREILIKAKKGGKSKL

CC(=O)[C@H]1CC[C@H]2C3CC=C4C[C@@H](O)CC[C@]4(C)C3CC[C@]12C (some centres undefined)
inactive: outcome [1] | Potency [2] | outcome [3] | Potency [4] | Potency [5] | activity, negative = inhibition [6] -13% | Potency (3D7) | Potency (7G8) | Potency (AA1029) | Potency (AS120) | Potency (ATS189) | Potency (ATS95) | Potency (C2A) | Potency (CP185) | Potency (CP191) | Potency (CP192) | Potency (CP194) | Potency (CP201) | Potency (CP203) | Potency (CP211) | Potency (CP215) | Potency (CP217) | Potency (CP237) | Potency (CP238) | Potency (CP247) | Potency (CP250) | Potency (CP252) | Potency (CP256) | Potency (CP260) | Potency (CP262) | Potency (CP265) | Potency (CP266) | Potency (CP268) | Potency (CP269) | Potency (CP286) | Potency (CP291) | Potency (CP297) | Potency (CP305) | Potency (CP315) | Potency (CP325) | Potency (CP329) | Potency (CP335) | Potency (DFO2036) | Potency (DIV14) | Potency (DIV17) | Potency (DIV30) | Potency (Dd2) | Potency (ECU) | Potency (FAB9) | Potency (GB4) | Potency (HB3) | Potency (ICS) | Potency (JCK) | Potency (N140) | Potency (P93_24) | Potency (P94_40) | Potency (PAD) | Potency (PC15) | Potency (PC26) | Potency (PC49) | Potency (SC27B) | Potency (TAB109) | Potency (TAB113) | Potency (TAB165)
